Laboratory results reported in the supplement of paper PMC3842684.

Experiments:
[1] = tested on: P. falciparum NF54-pfs16-GFP early (I-III) stage gametocytes; assay: relative % inhibition of viable gametocyte number; higher = more gametocytocidal; settings: stage: early (I-III) gametocyte, incubation 72 h
Procedure, shortened: (§1)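 In 384-well poly-D-lysine imaging plates, NF54 pfs16-GFP gametocytes (magnet-isolated, early I/IIa on day 2 or late on day 8; 10% parasitaemia, 0.1% haematocrit) received compound in duplicate at 5 or 0.5 µM. Plates stood 72 h at 37°C in 5% CO2 and 5% O2, then overnight with MitoTracker Red before confocal imaging, where elongated GFP objects with MitoTracker signal above cut-off counted as viable. Relative inhibition was calculated against vehicle and positive-control wells on the same plate.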

[2] = tested on: P. falciparum NF54-pfs16-GFP late (IV-V) stage gametocytes; assay: as above; settings: stage: late (IV-V) gametocyte, incubation 72 h
Procedure, shortened: as §1

| Compound | relative % inhibition ([1]; 0.5 µM) [%] | relative % inhibition ([1]; 5 µM) [%] | relative % inhibition ([2]; 0.5 µM) [%] | relative % inhibition ([2]; 5 µM) [%] |
| --- | --- | --- | --- | --- |
| CCOc1ccccc1CNC(=O)C1c2ccccc2C(=O)N(CC(C)C)C1c1cccs1 (centres undefined) | 6.2 | 54.1 | -4.49 | -12.6 |
| COc1ccc(-c2cn3c(C(=O)Nc4ccccc4Cl)c(-c4ccccc4)c4c3n2CCCC4)cc1 | 10.5 | 30.9 | 4.28 | 22.5 |
| Cc1[nH]c(-c2ccc(F)cc2)cc1C(=O)NC1CCN(Cc2ccccc2)CC1 | 14.7 | 75.3 | 6.29 | 15.4 |
| CCCCc1c(CCC)c(=N)c2ccccc2n1C | 16.2 | -5.38 | 18.3 | -17.8 |
| CCCCCCC(O)(c1ccc(F)cc1)C(CN1CCOCC1)c1ccccc1 (centres undefined) | -0.0307 | 47.2 | 8.28 | 33.1 |
| COc1ccc(Nc2nc(NN=Cc3ccc(O)cc3)nc(Nc3ccc([N+](=O)[O-])cc3)n2)cc1 | -0.568 | 101 | -4.05 | 31.8 |
| COc1ccc(C=C2SC(Nc3ccccc3)=NC2=O)cc1 | 11.7 | 17.7 | 47.2 | 61.6 |
| CC(C)(C)c1ccc(C(=O)Nc2c3c(nn2-c2cccc(Cl)c2)CSC3)cc1 | -12.5 | 10.5 | -5.32 | 8.85 |
| CSC1=NC(=Nc2c(C)cccc2C)C2(CCC(C(C)(C)C)CC2)N1c1ccc(Cl)cc1 (centres undefined) | 24.7 | 4.25 | 93.4 | 103 |
| CCN(CC)CCCNc1nc(-c2ccc(Cl)cc2)nc2ccccc12 | 11.6 | 96.5 | 13.1 | 23.5 |
| COc1ccc2nc(C)cc(Nc3cccc(O)c3)c2c1 | 2.97 | 3.08 | -18.7 | -9.92 |
| O=C(c1ccccc1F)N(Cc1ccc(Cl)cc1)c1ccccn1 | -17.2 | -20.6 | 2.03 | 16.8 |
| Cc1cc(C)c2nc(N3CCC(C(=O)NCCCN4CCC(N5CCCCC5)CC4)CC3)sc2c1 | 8.57 | 90.7 | -24.9 | 44.2 |
| Fc1ccc2[nH]c3c(NCCCN4CCOCC4)ncnc3c2c1 | 18.8 | 97.3 | -16.8 | 22.9 |
| O=C(NC1CCN(Cc2ccccc2)CC1)c1cc(-c2cccnc2)nc2ccc(Cl)cc12 | 3.2 | 46.2 | -30.4 | -0.963 |
| COc1cc(OC)cc(N2C(=O)N(Cc3ccc(C(C)(C)C)cc3)c3ccccc3S2(=O)=O)c1 | 10 | 6.11 | 4.34 | 35.7 |
| FC(F)(F)c1cccc(Nc2nc3ccccc3nc2Nc2cccc(C(F)(F)F)c2)c1 | 96.8 | 102 | 105 | 103 |
| COc1ccc2c(c1)OC(O)(C(F)(F)C(F)(F)F)CC2=O (centres undefined) | -12.9 | -4.42 | 8.91 | 10.1 |
| O=C(NC1CCN(Cc2ccccc2)CC1)c1cc2nc(-c3ccc(Cl)s3)cc(C(F)(F)F)n2n1 | 3.66 | -15.9 | 21.4 | 25 |
| O=C(Nc1ccc(-c2nc3cc4ccccc4cc3[nH]2)cc1)c1cccc(Br)c1 | 23.2 | 34.5 | -2.59 | 7.93 |
| COc1ccc(C(=O)NC(c2ccc(Cl)cc2Cl)c2cc(Cl)c3cccnc3c2O)cc1 (centres undefined) | 42.5 | 107 | 50.9 | 98.7 |
| COc1ccc(C(=O)Nc2ccc(Cl)cc2C(=O)Nc2ccncc2)cc1 | -7.22 | 22.3 | -6.74 | 3.3 |
| COc1ccc(N2CCN(C(CNC(=O)C3CCCCC3)c3ccc4c(c3)OCO4)CC2)cc1 (centres undefined) | 22.8 | 8.98 | 35.1 | 50.7 |
| OC1=C2C(=Nc3ccccc3SC2c2ccc(Br)cc2)c2ccccc21 (centres undefined) | 3.13 | 35.9 | 71.4 | 73 |

| Compound | relative % inhibition ([1]; 0.5 µM) [%] | relative % inhibition ([1]; 5 µM) [%] | relative % inhibition ([2]; 0.5 µM) [%] | relative % inhibition ([2]; 5 µM) [%] |
| --- | --- | --- | --- | --- |
| CCOC(=O)c1c(C)n(-c2ccccc2)c2ccc(OC(=O)c3cc(OC)c(OC)c(OC)c3)cc12 | 17.7 | -2.44 | -15.1 | -2.38 |
| Cc1cccc(-n2ncc3c(=O)[nH]c(-n4nc(C)cc4NC(=O)c4cc5ccccc5o4)nc32)c1 | -5.22 | 49 | 100 | 102 |
| O=C1c2ccc3c4c(ccc(c24)C(=O)N1CCCCO)C(=O)N(CCCCO)C3=O | -9.07 | 4.23 | 5.48 | 4.35 |
| CCOc1cc2c(cc1OCC)C(c1cc(OC)c(O)cc1Cl)NCC2 (centres undefined) | 22.5 | 100 | 25.6 | 48.3 |
| COc1ccc(-c2nc(N3CCN(C(=O)C4CCCCC4)CC3)c3c4c(sc3n2)CCCC4)cc1 | -24.1 | 55.7 | 92.2 | 86.8 |
| Cc1cc(Nc2ccc(Cl)cc2)n2nc(C(F)(F)F)nc2n1 | 4.02 | -6.02 | 7.36 | -10.1 |
| CCOc1ccc(-c2nc(NC(=O)c3cccc(S(C)(=O)=O)c3)sc2C)cc1 | 17.8 | 15.4 | 4.66 | -3.57 |
| c1ccc2cc3c(Nc4ccc(N5CCOCC5)cc4)ccnc3cc2c1 | -11.9 | 12.3 | 9.42 | 36.1 |
| OC(CNCC1CCCO1)Cn1c2ccc(Cl)cc2c2cc(Cl)ccc21 (centres undefined) | 16.5 | 31.6 | 45.5 | 75.6 |
| CCn1c2c(c(=N)c3c1CCC3)CCCC2 | -1.17 | 25.3 | 10.1 | -7.91 |
| COc1ccc(C2C(C(=O)Nc3cccc(OC)c3)c3ccccc3C(=O)N2C2CCCCC2)cc1 (centres undefined) | 15.6 | 87.5 | 5.71 | 78.2 |
| CCOc1c(Br)cc(C2C(C(=O)OC)=CN(C)C=C2C(=O)OC)cc1OC | 17.4 | 88.4 | -1.2 | 68.1 |
| O=C(Nc1ccc(C23CC4CC(CC(c5ccccc5)(C4)C2)C3)cc1)c1cccs1 | -8.5 | 12.3 | 12.9 | 31.6 |
| CC1CC(C)CN(C(=O)c2ccc(Cl)cc2Cl)C1 (centres undefined) | -0.883 | -4.96 | 1.4 | 3.37 |
| COc1cc(C(=O)Nc2nc3c(cc4c5c(cccc53)CC4)s2)cc(OC)c1OC | 5.49 | 13.9 | 12.4 | 5.43 |
| O=C(CSc1nccn2nc(-c3ccccc3)cc12)Nc1cc(C(F)(F)F)ccc1Cl | 3.61 | -9.64 | 15.1 | -0.775 |
| Cc1ccc(CN2CCC(C(=O)Nc3ccc(-c4cc5ccccc5[nH]4)cc3)CC2)o1 | 9.97 | 90.5 | 3.47 | -13.5 |
| O=C(Nc1ccc(N2CCN(Cc3ccccc3)CC2)cc1)c1cccs1 | 14.2 | 6.41 | 6.6 | 16.2 |
| N=c1c2ccccc2nnn1-c1cccc(C(F)(F)F)c1 | 1.39 | 17.4 | 14.7 | 46.2 |
| CCN(CC)S(=O)(=O)c1ccc(-c2csc(Nc3ccc(C)c(C)c3)n2)cc1 | 28 | 31.5 | 42.2 | 42.2 |
| CCN(CC)CCn1c(=N)n(CC(O)c2ccc(Cl)c(Cl)c2)c2ccccc21 (centres undefined) | 32.2 | 61.8 | 19.3 | 89.4 |
| CCOC(=O)C1(Cc2ccccc2)CCN(Cc2cccc(OC)c2O)CC1 | 14.7 | 52.6 | -5.97 | 22.8 |
| CCOc1c(Cl)cc(CNCC(O)c2ccccc2)cc1OC (centres undefined) | -19.6 | 13.9 | 36.5 | 57.1 |
| CCn1c(CN2CCN(Cc3ccccc3)CC2)nc2cc(NC(=O)c3cccs3)ccc21 | -11.6 | 9.85 | 28.5 | 50.7 |

| Compound | relative % inhibition ([1]; 0.5 µM) [%] | relative % inhibition ([1]; 5 µM) [%] | relative % inhibition ([2]; 0.5 µM) [%] | relative % inhibition ([2]; 5 µM) [%] |
| --- | --- | --- | --- | --- |
| O=C(Nc1ccc(Br)cc1)Nc1cccc(Cl)c1 | 20 | 26.8 | -8.75 | -6.59 |
| Oc1ccc2ccccc2c1CNc1nc2ccccc2[nH]1 | 11 | 66.5 | 6.29 | 12 |
| CCOC(=O)c1cn(CC)c2cc(N(C)CCc3ccc(OC)c(OC)c3)c(F)cc2c1=O | 38.6 | 51.6 | 72.3 | 97.7 |
| COc1ccc(C(=O)C2CC2c2ccc(Cl)cc2)cc1 (centres undefined) | 8.75 | 79.1 | 14.7 | 48.3 |
| O=C(Cc1ccccc1)NC(c1ccc(Cl)cc1)c1c(O)ccc2ccccc12 (centres undefined) | 14.2 | 104 | 1.94 | 27.6 |
| CC(C)(C)c1ccc(C2CC3=Nc4ccccc4N(C(=O)c4ccccc4Cl)C(c4ccc(F)cc4)C3=C(O)C2)cc1 (centres undefined) | 20 | 80.4 | 60.8 | 89.9 |
| CCN(CC)c1ccc(NC(=O)c2cccs2)cc1 | -1.58 | -23.9 | 16.7 | 43.6 |
| CCCCOc1ccc(C(=O)Nc2cc(C)on2)cc1 | 3 | 12.9 | -7.15 | 17.4 |
| Nc1ccn(C2O[C@H](CO)[C@@H](O)[C@H]2O)c(=O)n1 (some centres undefined) | -12.7 | 9.7 | 8.91 | -10.9 |
| Oc1ccccc1CNCC12CC3CC(CC(C3)C1)C2 | 91.6 | 84.2 | 44.7 | 29.3 |
| CCC(=O)Nc1nnc(Cc2ccc(OC)c(OC)c2)s1 | 16.8 | 4.14 | 0.759 | 6.51 |
| CCCc1c(CC)c(=N)c2ccccc2n1C | 25.1 | 19.6 | 7.6 | -7.96 |
| CCCCOC(=O)c1ccc(Nc2cc(C)nc3ccc(OC)cc23)cc1 | -28.1 | 70 | 13.1 | 18.5 |
| CCC(O)c1ccc(Br)cc1NC(=O)c1cccc(Cl)c1 (centres undefined) | 3.28 | 93.3 | 12 | 28.6 |
| Oc1ccc(-c2nc(-c3ccc4oc5ccc(-c6[nH]c(-c7ccc(O)cc7)nc6-c6ccccc6)cc5c4c3)c(-c3ccccc3)[nH]2)cc1 | 92.1 | 107 | 3.61 | 52.7 |
| COc1ccc(C(C)=O)cc1N1C(=O)C2C(C1=O)C1(c3ccccc3)C(=O)C2(c2ccccc2)C(c2ccc(C)cc2)=C1c1ccc(C)cc1 (centres undefined) | 52.9 | 93.5 | 78.9 | 73.1 |
| O=C(Nc1ccccc1O)c1ccc(-c2ccc(Cl)cc2Cl)o1 | 21.2 | -5.25 | 19.3 | 17.5 |
| O=C(Nc1ccc(CN2CCOCC2)cc1)c1ccc(-c2ccc(Br)cc2)o1 | 16.2 | -18 | 27.9 | 4.05 |
| Cc1ccc(NC(=O)Nc2cccc(Cl)c2)cc1F | 11 | 28.9 | -16 | 21.8 |
| O=c1cc(NC2CCN(CCCc3ccccc3)CC2)c2cc(Cl)ccc2o1 | 10.6 | 79.8 | -5.8 | -6.17 |
| COc1ccc(C=C2SC(Nc3ccc(F)cc3)=NC2=O)c(OC)c1 | 2.18 | 8.91 | 24.9 | 87.9 |
| CNCCCNc1ccnc2cc(Cl)ccc12 | 106 | 106 | 26.6 | 39.1 |
| c1ccc(-c2ccc(-c3nc4ccccc4[nH]3)cc2)cc1 | -4.6 | -6.39 | 15.9 | 5.71 |
